# According to ChEMBL document CHEMBL2218924, “A broad activity screen in support of a chemogenomic map for kinase signalling research and drug discovery” (Biochem J, 2013):
# Experiments:
# [1] = biological target: T1, Muscle, skeletal receptor tyrosine-protein kinase (Homo sapiens) (UniProt O15146); conditions: at 1 µM
# T1 sequence (whole entry): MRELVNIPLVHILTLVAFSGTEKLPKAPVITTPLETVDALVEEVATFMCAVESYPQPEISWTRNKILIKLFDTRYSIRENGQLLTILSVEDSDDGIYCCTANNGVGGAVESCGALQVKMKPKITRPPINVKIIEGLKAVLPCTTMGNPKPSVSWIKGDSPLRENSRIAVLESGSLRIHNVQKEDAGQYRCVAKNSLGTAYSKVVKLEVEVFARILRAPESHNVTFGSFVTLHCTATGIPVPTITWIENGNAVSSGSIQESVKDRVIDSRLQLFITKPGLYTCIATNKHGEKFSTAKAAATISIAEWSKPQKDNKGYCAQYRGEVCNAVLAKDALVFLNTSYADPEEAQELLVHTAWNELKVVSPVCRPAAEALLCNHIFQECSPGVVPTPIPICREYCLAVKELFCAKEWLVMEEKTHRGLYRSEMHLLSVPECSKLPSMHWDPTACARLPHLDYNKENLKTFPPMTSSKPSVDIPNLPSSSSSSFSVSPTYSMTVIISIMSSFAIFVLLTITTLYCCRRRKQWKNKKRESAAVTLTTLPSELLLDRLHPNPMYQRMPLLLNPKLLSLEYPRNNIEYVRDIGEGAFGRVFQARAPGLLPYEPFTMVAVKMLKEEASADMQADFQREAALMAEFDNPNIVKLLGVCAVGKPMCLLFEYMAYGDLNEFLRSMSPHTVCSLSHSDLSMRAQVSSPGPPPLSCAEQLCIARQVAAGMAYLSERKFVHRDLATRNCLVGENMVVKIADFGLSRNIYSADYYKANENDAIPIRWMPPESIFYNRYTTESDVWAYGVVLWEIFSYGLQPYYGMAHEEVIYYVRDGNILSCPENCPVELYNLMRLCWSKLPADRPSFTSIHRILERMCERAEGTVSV
# [2] = biological target: T1, Muscle, skeletal receptor tyrosine-protein kinase (Homo sapiens); conditions: at 10 µM
# [3] = biological target: T2, Serine/threonine-protein kinase Nek11 (Homo sapiens) (UniProt Q8NG66); conditions: at 1 µM
# T2 sequence (whole entry): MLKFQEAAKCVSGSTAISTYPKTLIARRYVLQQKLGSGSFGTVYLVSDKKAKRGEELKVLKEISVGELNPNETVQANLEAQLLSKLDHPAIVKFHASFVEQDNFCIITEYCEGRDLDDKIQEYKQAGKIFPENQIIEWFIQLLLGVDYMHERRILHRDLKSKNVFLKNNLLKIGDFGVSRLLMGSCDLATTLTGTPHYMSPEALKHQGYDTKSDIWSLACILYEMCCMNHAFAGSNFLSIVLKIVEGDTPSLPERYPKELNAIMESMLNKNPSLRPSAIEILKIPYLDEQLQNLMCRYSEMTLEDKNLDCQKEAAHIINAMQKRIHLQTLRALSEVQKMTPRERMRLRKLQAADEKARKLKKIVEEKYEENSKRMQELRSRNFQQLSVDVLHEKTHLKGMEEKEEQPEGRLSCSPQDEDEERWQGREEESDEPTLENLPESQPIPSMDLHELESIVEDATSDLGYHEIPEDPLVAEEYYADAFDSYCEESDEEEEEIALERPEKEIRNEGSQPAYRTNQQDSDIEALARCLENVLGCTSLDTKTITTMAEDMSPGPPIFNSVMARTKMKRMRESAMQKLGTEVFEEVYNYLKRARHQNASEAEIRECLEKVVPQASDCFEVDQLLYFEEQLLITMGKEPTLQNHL
# [4] = biological target: T2, Serine/threonine-protein kinase Nek11 (Homo sapiens); conditions: at 10 µM
# [5] = biological target: T3, Serine/threonine-protein kinase Nek2 (Homo sapiens) (UniProt P51955); conditions: at 1 µM
# T3 sequence (whole entry): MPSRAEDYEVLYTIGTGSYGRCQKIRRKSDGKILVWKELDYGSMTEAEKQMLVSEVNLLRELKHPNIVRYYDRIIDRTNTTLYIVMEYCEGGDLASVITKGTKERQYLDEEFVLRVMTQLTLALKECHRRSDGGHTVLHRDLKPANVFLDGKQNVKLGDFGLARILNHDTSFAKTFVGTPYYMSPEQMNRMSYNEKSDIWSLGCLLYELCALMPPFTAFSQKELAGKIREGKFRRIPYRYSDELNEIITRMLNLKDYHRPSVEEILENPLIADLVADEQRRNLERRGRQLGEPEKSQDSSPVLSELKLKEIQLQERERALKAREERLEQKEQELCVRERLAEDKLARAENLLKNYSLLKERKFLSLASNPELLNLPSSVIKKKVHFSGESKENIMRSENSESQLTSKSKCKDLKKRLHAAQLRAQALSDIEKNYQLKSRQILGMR
# [6] = biological target: T3, Serine/threonine-protein kinase Nek2 (Homo sapiens); conditions: at 10 µM
# [7] = biological target: T4, Serine/threonine-protein kinase Nek3 (Homo sapiens) (UniProt P51956); conditions: at 1 µM
# T4 sequence (whole entry): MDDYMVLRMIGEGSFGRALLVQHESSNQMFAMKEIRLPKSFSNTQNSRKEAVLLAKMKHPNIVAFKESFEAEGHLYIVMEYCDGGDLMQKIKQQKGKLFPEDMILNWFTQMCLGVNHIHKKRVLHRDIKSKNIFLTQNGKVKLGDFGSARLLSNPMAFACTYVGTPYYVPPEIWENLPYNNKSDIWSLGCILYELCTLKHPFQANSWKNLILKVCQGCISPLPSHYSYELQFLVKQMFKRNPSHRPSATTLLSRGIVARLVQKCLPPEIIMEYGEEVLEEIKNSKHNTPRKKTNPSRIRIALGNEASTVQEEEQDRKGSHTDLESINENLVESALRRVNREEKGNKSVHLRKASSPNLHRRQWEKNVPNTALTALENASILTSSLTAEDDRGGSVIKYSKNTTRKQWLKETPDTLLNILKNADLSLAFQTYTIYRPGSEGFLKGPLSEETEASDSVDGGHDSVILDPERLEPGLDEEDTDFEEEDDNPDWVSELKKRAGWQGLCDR
# [8] = biological target: T4, Serine/threonine-protein kinase Nek3 (Homo sapiens); conditions: at 10 µM
# [9] = biological target: Serine/threonine-protein kinase tousled-like 2 (Homo sapiens) (UniProt Q86UE8); conditions: at 1 µM
# [10] = biological target: Serine/threonine-protein kinase tousled-like 2 (Homo sapiens) (UniProt Q86UE8); conditions: at 10 µM
# [11] = biological target: T5, Testis-specific serine/threonine-protein kinase 1 (Homo sapiens) (UniProt Q9BXA7); conditions: at 1 µM
# T5 sequence (whole entry): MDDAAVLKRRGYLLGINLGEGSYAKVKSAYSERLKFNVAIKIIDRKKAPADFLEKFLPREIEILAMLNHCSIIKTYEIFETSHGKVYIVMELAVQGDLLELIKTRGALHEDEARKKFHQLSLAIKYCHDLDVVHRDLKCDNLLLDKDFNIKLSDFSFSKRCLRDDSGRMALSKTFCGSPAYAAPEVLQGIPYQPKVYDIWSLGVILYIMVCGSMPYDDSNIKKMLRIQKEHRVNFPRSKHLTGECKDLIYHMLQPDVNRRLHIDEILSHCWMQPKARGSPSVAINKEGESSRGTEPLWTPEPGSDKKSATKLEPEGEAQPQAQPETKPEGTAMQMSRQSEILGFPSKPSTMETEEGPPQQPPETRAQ
# [12] = biological target: T5, Testis-specific serine/threonine-protein kinase 1 (Homo sapiens); conditions: at 10 µM
# [13] = biological target: T6, Testis-specific serine/threonine-protein kinase 2 (Homo sapiens) (UniProt Q96PF2); conditions: at 10 µM
# T6 sequence (whole entry): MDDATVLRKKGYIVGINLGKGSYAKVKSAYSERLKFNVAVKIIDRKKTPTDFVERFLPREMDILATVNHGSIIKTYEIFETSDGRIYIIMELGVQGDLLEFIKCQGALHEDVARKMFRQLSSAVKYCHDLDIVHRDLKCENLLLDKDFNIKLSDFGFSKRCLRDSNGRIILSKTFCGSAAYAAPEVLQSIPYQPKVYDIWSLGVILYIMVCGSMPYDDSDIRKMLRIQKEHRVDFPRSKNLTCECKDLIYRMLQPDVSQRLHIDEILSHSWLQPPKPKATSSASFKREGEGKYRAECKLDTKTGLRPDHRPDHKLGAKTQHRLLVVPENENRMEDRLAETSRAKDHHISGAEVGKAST
# [14] = biological target: T7, Tyrosine-protein kinase Tec (Homo sapiens) (UniProt P42680); conditions: at 1 µM
# T7 sequence (whole entry): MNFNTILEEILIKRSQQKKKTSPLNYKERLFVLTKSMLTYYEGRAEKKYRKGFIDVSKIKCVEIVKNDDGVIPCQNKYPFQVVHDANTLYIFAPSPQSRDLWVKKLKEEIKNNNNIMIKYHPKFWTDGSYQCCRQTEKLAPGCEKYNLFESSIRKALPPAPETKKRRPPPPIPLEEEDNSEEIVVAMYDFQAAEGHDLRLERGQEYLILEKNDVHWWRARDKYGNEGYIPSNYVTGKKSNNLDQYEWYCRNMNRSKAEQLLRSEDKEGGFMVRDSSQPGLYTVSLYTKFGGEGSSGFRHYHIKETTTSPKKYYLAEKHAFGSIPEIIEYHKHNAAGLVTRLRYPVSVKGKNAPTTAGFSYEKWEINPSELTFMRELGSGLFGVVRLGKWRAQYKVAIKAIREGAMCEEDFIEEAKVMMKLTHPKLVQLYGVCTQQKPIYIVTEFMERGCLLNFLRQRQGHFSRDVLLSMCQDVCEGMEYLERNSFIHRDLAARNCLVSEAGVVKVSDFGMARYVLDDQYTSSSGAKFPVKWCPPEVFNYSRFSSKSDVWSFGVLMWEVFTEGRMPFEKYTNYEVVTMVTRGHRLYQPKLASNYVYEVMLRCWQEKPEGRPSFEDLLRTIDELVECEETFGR
# [15] = biological target: T7, Tyrosine-protein kinase Tec (Homo sapiens); conditions: at 10 µM
# [16] = biological target: Angiopoietin-1 receptor (Homo sapiens) (UniProt Q02763); conditions: at 1 µM
# [17] = biological target: Angiopoietin-1 receptor (Homo sapiens) (UniProt Q02763); conditions: at 10 µM
# [18] = biological target: High affinity nerve growth factor receptor (Homo sapiens) (UniProt P04629); conditions: at 1 µM
# [19] = biological target: High affinity nerve growth factor receptor (Homo sapiens) (UniProt P04629); conditions: at 10 µM
# [20] = biological target: BDNF/NT-3 growth factors receptor (Homo sapiens) (UniProt Q16620); conditions: at 1 µM
# Chain of BDNF/NT-3 growth factors receptor (Homo sapiens) (Q16620 32-822 limits assumed): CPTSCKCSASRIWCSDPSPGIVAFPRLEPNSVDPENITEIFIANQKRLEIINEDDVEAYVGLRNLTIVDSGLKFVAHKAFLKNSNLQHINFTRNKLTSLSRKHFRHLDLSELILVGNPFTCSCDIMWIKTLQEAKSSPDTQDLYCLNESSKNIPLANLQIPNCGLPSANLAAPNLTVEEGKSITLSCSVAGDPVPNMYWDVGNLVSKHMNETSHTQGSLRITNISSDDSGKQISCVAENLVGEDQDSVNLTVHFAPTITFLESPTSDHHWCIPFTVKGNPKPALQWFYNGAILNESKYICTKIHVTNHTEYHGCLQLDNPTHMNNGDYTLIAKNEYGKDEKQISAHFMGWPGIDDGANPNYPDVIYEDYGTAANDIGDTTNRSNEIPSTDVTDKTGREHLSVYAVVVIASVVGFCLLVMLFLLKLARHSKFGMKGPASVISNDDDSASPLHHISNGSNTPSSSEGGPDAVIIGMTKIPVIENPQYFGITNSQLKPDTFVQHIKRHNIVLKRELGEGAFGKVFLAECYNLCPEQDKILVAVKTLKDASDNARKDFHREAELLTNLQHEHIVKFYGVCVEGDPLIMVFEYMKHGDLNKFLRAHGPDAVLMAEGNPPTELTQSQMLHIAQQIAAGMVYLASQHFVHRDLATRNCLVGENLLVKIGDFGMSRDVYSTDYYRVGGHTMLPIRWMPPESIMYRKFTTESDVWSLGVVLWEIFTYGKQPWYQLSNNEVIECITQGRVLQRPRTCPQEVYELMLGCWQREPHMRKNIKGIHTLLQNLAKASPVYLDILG
# Chain of Angiopoietin-1 receptor (Homo sapiens) (Q02763 whole entry): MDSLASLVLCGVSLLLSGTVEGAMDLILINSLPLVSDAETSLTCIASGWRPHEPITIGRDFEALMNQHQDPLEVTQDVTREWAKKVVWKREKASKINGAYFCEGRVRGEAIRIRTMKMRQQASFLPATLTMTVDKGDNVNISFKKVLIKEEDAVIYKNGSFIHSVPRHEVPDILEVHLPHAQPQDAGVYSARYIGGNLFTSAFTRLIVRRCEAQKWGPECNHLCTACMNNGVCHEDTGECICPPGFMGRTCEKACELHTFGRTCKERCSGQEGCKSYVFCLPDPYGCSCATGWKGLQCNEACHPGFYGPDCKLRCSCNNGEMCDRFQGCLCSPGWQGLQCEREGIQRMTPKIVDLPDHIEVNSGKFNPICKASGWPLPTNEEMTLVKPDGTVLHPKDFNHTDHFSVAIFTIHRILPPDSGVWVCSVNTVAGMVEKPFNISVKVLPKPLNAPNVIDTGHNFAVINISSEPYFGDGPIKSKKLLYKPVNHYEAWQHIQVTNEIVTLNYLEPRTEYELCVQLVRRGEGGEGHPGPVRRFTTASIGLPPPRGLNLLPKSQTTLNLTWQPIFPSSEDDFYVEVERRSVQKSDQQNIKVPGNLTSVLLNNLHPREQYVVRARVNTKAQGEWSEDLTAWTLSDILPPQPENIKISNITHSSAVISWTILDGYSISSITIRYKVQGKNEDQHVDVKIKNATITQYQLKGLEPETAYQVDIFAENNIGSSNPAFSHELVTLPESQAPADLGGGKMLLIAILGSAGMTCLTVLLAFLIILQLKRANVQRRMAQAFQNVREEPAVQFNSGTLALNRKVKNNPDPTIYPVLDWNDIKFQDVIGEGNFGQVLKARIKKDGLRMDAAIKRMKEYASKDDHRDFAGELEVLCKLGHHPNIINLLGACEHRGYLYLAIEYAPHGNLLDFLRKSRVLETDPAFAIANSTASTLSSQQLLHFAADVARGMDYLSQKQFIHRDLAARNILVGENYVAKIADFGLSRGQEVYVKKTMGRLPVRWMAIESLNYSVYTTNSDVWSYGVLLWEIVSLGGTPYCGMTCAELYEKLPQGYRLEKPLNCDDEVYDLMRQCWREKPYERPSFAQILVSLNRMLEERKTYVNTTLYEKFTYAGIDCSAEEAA
# Chain of High affinity nerve growth factor receptor (Homo sapiens) (P04629 33-796 limits assumed): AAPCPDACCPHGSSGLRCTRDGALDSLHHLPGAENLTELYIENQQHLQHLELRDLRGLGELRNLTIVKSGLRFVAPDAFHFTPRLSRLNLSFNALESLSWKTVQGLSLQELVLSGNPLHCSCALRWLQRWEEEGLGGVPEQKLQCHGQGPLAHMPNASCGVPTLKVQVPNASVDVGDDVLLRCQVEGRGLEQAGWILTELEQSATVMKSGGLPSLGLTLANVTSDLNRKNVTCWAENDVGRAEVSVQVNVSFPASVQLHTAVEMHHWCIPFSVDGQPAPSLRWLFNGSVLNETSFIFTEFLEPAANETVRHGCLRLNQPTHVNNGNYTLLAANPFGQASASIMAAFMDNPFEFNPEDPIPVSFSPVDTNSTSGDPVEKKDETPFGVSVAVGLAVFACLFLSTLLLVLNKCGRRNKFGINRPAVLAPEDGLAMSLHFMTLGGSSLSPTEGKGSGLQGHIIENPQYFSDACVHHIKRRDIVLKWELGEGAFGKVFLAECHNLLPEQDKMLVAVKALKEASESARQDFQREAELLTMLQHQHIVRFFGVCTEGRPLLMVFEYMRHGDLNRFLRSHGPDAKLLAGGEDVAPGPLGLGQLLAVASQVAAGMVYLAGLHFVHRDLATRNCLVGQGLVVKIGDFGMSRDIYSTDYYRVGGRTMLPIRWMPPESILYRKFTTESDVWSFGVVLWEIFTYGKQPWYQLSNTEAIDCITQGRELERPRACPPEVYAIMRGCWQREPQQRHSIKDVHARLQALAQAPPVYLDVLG
# Chain of Serine/threonine-protein kinase tousled-like 2 (Homo sapiens) (Q86UE8 whole entry, looked up): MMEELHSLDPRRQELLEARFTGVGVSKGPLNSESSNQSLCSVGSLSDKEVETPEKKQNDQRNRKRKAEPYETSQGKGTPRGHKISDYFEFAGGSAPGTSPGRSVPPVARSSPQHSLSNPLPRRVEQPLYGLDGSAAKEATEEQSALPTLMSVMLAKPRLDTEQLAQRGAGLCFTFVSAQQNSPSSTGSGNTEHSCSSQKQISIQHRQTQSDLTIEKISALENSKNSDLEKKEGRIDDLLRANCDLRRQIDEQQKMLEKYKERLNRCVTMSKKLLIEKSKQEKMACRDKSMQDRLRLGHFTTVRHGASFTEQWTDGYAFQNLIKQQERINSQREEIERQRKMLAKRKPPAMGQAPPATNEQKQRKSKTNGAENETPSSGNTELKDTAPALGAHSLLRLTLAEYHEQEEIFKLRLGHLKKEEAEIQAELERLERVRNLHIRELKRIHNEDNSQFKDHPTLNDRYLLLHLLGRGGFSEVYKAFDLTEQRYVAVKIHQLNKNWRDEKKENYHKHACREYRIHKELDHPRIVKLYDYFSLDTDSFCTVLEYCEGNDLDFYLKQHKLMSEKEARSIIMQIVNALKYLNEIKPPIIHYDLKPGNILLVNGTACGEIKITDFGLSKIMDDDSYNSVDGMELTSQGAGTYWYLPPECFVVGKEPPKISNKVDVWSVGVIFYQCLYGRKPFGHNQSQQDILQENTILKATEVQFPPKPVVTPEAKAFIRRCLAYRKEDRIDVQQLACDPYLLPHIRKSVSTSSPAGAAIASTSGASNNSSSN
SMILES,residual activity [1] [%],residual activity [2] [%],residual activity [3] [%],residual activity [4] [%],residual activity [5] [%],residual activity [6] [%],residual activity [7] [%],residual activity [8] [%],residual activity [9] [%],residual activity [10] [%],residual activity [11] [%],residual activity [12] [%],residual activity [13] [%],residual activity [14] [%],residual activity [15] [%],residual activity [16] [%],residual activity [17] [%],residual activity [18] [%],residual activity [19] [%],residual activity [20] [%]
CC#CC(=O)Nc1cc2c(Nc3ccc(F)c(Cl)c3)ncnc2cn1,100,84,70,99,73,95,107,84,102,87,98,81,82,62,70,52,57,91,111,110
CO[C@H]1[C@@H](OC)C[C@H](C)[C@@H](OC)C2=CC(=O)C=C(NC(=O)/C(C)=C/C=C/[C@H](OC)[C@@H](OC(N)=O)/C(C)=C/[C@@H]1C)C2=O,104,85,97,97,95,84,101,76,90,95,100,88,75,89,84,84,76,120,118,113
COc1ccc(OC)c2c(=S)c3ccccc3[nH]c12,89,85,70,54,98,95,74,91,84,87,90,94,90,92,84,94,94,78,57,88
CC[n+]1c(/C=C/N(C)c2ccccc2)n(-c2ccccc2)c2ccc(-c3nc4ccccc4s3)cc21,114,58,71,99,83,123,116,92,109,80,102,73,78,77,27,103,30,85,34,67
O=Nc1c(-c2c(O)[nH]c3ccccc23)[nH]c2ccccc12,58,5,70,18,93,83,86,94,60,14,78,53,78,64,22,103,41,0,0,0
C[C@@H](N)[C@H]1CC[C@H](C(=O)Nc2ccncc2)CC1,103,101,99,96,120,102,120,120,93,94,97,90,99,83,98,84,78,112,105,106
Oc1c2ccccc2c2c3c(cccc13)N=N2,60,24,50,47,86,81,70,79,71,38,75,49,86,89,57,95,63,10,-1,32
O=C(Nc1cccc(Nc2nccc(Nc3cccc(C(F)(F)F)c3)n2)c1)C1CC1,88,3,90,80,94,101,88,33,109,93,94,64,78,78,9,136,70,18,1,44
CCOc1cc2ncnc(Nc3cccc(Br)c3)c2cc1OCC,95,70,104,89,77,93,118,88,98,95,99,83,67,74,38,48,46,87,43,116
Nc1ccc2ncnc(NCCc3ccc(Oc4ccccc4)cc3)c2c1,92,49,68,55,114,101,81,109,111,100,89,58,98,84,30,114,66,89,56,82
Cc1ccc(NC2=CC(=O)c3sc(C)nc3C2=O)cc1,90,85,66,75,91,89,81,101,87,84,92,98,86,85,93,100,99,89,88,102
CC(C)n1cnc2c(NCc3ccccc3)nc(NCCCO)nc21,82,86,57,72,96,82,85,99,96,89,90,89,81,90,89,104,87,93,94,88
Nc1cccc(-c2cc3c(Oc4cccc(O)c4)ncnc3[nH]2)c1,73,17,54,25,97,71,42,23,90,87,101,71,78,17,0,18,1,61,6,74
